# Activity calls are given as the source filed them. Rule for the calls: active = hit-call score of the fitted dose curve at least 0.9, where 1 is the maximum; inactive = score below 0.9.
# Tests used:
# [1] = ATG_E_Box_CIS: Attagene CIS-FACTORIAL HepG2 Assay for human Enhancer Box (E-box) (AID 2282936); details: HepG2 E-box cis-reporter transcription, actives raise or lower the signal
# In short: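 Cells: HepG2 (human liver), transient MRTU transfection. Exposure 24 h. RNA → oligo(dT) RT → PCR → 6-FAM label → HpaI → CE. Activity fitted both directions relative to DMSO.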
# [2] = ATG_M_61_CIS: Attagene CIS-FACTORIAL HepG2 Assay for M61 Transcription Factor (Internal Marker) (AID 2282937); details: HepG2 Attagene CIS-FACTORIAL M61 internal marker reporter; actives raise or lower the signal
# In short: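 Readout: fluorescent reporter mRNA fragments resolved by capillary electrophoresis after RT-PCR. Transiently transfected human HepG2 cells carried MRTU constructs reporting endogenous TF activity; 24 h chemical exposure; gain or loss of signal fitted relative to DMSO.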
# [3] = ATG_M_19_CIS: Attagene CIS-FACTORIAL HepG2 Assay for M19 Transcription Factor (Internal Marker) (AID 2282939); details: HepG2 Attagene CIS-FACTORIAL M19 internal marker reporter; actives raise or lower the signal
# In short: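 Chemical-treated HepG2 (24 h) with MRTU constructs; reporter transcripts detected by fluorescent RT-PCR fragment analysis on capillary electrophoresis. Internal background marker, DMSO as baseline.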
# [4] = ATG_ERE_CIS: Attagene CIS-FACTORIAL HepG2 Assay for Estrogen Response Element (ERE) (AID 2282940); details: HepG2 ERE cis-reporter, Attagene RNA transcript; actives raise or lower the signal
# In short: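 Human liver cells (HepG2) bearing transiently transfected, promoter-regulated reporter units were exposed 24 h. Reporter mRNA induction was detected by capillary electrophoresis of labelled RT-PCR products and fitted bidirectionally to DMSO.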
# [5] = ATG_Ets_CIS: Attagene CIS-FACTORIAL HepG2 Assay for human Erythroblast Transformation Specific (ETS) (AID 2282941); details: HepG2 ETS cis-reporter transcription, actives raise or lower the signal
# In short: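 HepG2 cells transiently transfected with cis-promoter reporter transcription units were dosed for 24 h; reporter mRNA was measured by RT-PCR, 6-FAM primer extension, HpaI digestion and capillary electrophoresis, with bidirectional fitting against DMSO baseline.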
# [6] = biological target: Hepatocyte nuclear factor 3-beta (Homo sapiens) (UniProt Q9Y261); assay: ATG_FoxA2_CIS: Attagene CIS-FACTORIAL HepG2 Assay for human Forkhead box A2 (FOXA2) (AID 2282942); details: HepG2 cis-reporter transcription factor activity, 24 h; actives raise or lower the signal
# In short: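 Readout: fluorescent reporter transcripts resolved by capillary electrophoresis after RT-PCR. Transiently transfected HepG2, 24 h compound exposure, endogenous TF activity at cis promoter elements. Gain or loss of signal fitted relative to DMSO.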
# [7] = ATG_FoxO_CIS: Attagene CIS-FACTORIAL HepG2 Assay for human Forkhead box O (FoxO) (AID 2282943); details: HepG2 Attagene cis-reporter, FoxO element, mRNA; actives raise or lower the signal
# In short: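 HepG2, transient MRTU transfection (cis element, endogenous TFs). Dose 24 h. TriZol RNA → oligo(dT) RT → PCR → 6-FAM primer extension → HpaI cut → CE. Gain/loss vs DMSO.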
# [8] = ATG_GATA_CIS: Attagene CIS-FACTORIAL HepG2 Assay for human GATA Binding Protein (AID 2282944); details: HepG2 GATA cis-element reporter, Attagene multiplex mRNA; actives raise or lower the signal
# In short: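 Transfected cis-reporter HepG2 cells were treated with chemicals for 24 hours. Total RNA was then converted to cDNA, amplified with reporter-specific primers and analysed by fluorescent capillary electrophoresis, using DMSO-treated wells as baseline.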
# [9] = ATG_EGR_CIS: Attagene CIS-FACTORIAL HepG2 Assay for human Early Growth Response 1 (EGR1) (AID 2282938); details: HepG2 Attagene CIS-FACTORIAL EGR reporter mRNA; actives raise or lower the signal
# In short: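 Read-out: fluorescent reporter-mRNA fragments resolved by capillary electrophoresis after RT-PCR, 24 h post-dose in transiently transfected HepG2. Endogenous transcription-factor activity reported via cis-element-regulated reporter units; gain or loss fitted relative to DMSO.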
# Sequence of Hepatocyte nuclear factor 3-beta (Homo sapiens) (Q9Y261 whole entry, looked up): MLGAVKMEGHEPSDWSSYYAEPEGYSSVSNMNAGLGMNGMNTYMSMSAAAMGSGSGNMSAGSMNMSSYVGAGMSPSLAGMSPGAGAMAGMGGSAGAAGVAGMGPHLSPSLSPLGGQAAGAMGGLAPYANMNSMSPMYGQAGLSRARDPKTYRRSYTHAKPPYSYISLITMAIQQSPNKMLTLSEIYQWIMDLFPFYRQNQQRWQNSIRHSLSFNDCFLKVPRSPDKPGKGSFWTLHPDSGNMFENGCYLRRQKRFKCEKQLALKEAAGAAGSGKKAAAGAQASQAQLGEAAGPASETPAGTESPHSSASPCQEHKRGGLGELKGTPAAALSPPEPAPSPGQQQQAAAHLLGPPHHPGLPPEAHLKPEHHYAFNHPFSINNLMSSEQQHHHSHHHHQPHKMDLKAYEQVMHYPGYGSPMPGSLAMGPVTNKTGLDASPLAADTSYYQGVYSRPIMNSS
SMILES,outcome [1],outcome [2],outcome [3],outcome [4],outcome [5],outcome [6],outcome [7],outcome [8],outcome [9],AC50 [4]
CCOc1ccc(NC(N)=O)cc1,inactive,inactive,inactive,inactive,inactive,inactive,inactive,inactive,,
CCCCCCOC(=O)CCCCC(=O)OCCCCCC,inactive,inactive,inactive,,inactive,inactive,inactive,inactive,inactive,
CCCCCCCCCCCCc1ccc(O)cc1,inactive,inactive,inactive,,,inactive,inactive,inactive,inactive,146 nM (active)
CCc1cccc(C)c1N,inactive,inactive,inactive,inactive,inactive,inactive,inactive,inactive,inactive,

# Reference: PubChem BioAssay (EPA / NIEHS)
